High-throughput results deposited in PubChem by National Center for Advancing Translational Sciences (NCATS).
VACV mCherry inh: qHTS for Stage-Specific Inhibitors of Vaccinia Orthopoxvirus: mCherry Reporter Primary qHTS. Vaccinia virus mCherry reporter infection, fluorescence. AID 720579, 2013. Potency, µM (series often up to 36.5 µM), for the others: top-dose activity change, negative = inhibition, actives largely listed as inhibitors. hit rate 0.63% among 310,000; calls by dose curve; tested in A549 cells; also: potency is read from the fitted curve at half-maximal effect; % is scaled to controls: 0 for no effect and ±100 for the full control effect; nearly all actives have a fitted effect of over 35% in size
Vaccinia Venus: qHTS for Stage-Specific Inhibitors of Vaccinia Orthopoxvirus: Venus Reporter Primary qHTS. Vaccinia virus Venus reporter expression, fluorescence. Potency, µM (highest dose often 36.5 µM), inactives show at the top dose activity change, negative = inhibition, actives largely listed as inhibitors. hit rate 0.46% among 330,000; calls by dose curve; tested in A549 cells; also: potency is read from the fitted curve at half-maximal effect; % is scaled to controls: 0 for no effect and ±100 for the full control effect; nearly all actives have a fitted effect of over 30% in size
LASV entry inh: qHTS for Inhibitors of binding or entry into cells for Lassa Virus. AID 540256, 2011. hit rate 1.2% among 300,000. Potency, µM (titrated, usually from 37.9 µM), without a hit: at the highest dose activity change, negative = inhibition, hits mostly inhibitors. Lassa virus pseudotype entry inhibition, cell reporter; calls by dose curve; tested in HEK293 cells; also: potency is read from the fitted curve at half-maximal effect; % is scaled to controls: 0 for no effect and ±100 for the full control effect; nearly all actives have a fitted effect of over 50% in size
Marburg entry inh: qHTS for inhibitors of binding or entry into cells for Marburg Virus; Marburg virus pseudotyped entry inhibition, cell reporter; hit rate 1.8% among 300,000; AID 540276, 2011; Potency, µM (titrated, usually from 37.8 µM), for the others: at the highest dose activity change, negative = inhibition, usual class: inhibitors; calls by dose curve; tested in HEK293 cells; also: potency is read from the fitted curve at half-maximal effect; % is scaled to controls: 0 for no effect and ±100 for the full control effect
Cycloheximide cs: Cycloheximide Counterscreen for Small Molecule Inhibitors of Shiga Toxin; max response, %; hit rate 12% among 300,000; cell reporter, cycloheximide protein synthesis inhibition counterscreen; AID 2314, 2010; in the data active = max response mostly above about 13%, no sharp cut-off; inactive = mostly below about 14%; also: read at 38.3 µM for the half of the compounds with a filed dose; 0% is about no effect
Shiga inhibitor: A qHTS for Small Molecule Inhibitors of Shiga Toxin; Vero cells, Shiga toxin protein synthesis inhibition reporter; AID 2315, 2010; inhibition, % at 38.7 µM; hit rate 9.2% among 290,000; in the data active = inhibition mostly above about 28%, no sharp cut-off; inactive = mostly below about 43%; also: 0% is about no effect
The depositor's hits bear a star; i = inactive; ? = inconclusive; / = no result shown; [ ] = another dose, or the depositor's remark. The sample as a whole holds a higher share of hits than the screen did.

SMILES | VACV mCherry inh | Vaccinia Venus | LASV entry inh | Marburg entry inh | Cycloheximide cs | Shiga inhibitor
Cc1ccc(NC2=Nc3ccccc3CS2)cc1 | / | -19% | ? | 10µM* | 38* | 30
Cc1cc(Br)cc(C)c1NC(=O)c1cnc2ccccn2c1=O | -21% | -12% | / | ? | / | /
O=C1NC(=S)N(C(=O)c2ccc(F)cc2)/C1=C/c1ccccc1 | ? | 59% | ? | ? | 14* | 21
O=C1c2ccccc2C(=O)N1CCc1csc(-c2ccccc2)n1 | / | / | -27% | -22% | 18* | 36*
COC(=O)N1C(=O)[C@@](c2ccc(OC)cc2)(C(C)C)N1C(=O)OC | ? | ? | / | / | 16* | 19*
Cc1ccc(NC(=O)CN2CCCCCC2)cc1[N+](=O)[O-] | -5% | 0% | 3% | -12%[46.1 µM] | 42* | 103*
Cc1ccc(C(=O)Nc2ccc3oc(-c4ccccc4C)nc3c2)cc1 | -2% | -2% | 7%[46.1 µM] | ? | / | /
COc1cccc(NC(=O)Nc2ccc3c(c2)OCO3)c1 | / | / | / | / | 40* | 77*
Cc1oc(-c2cc(F)ccc2F)nc1CN1CCC(C(=O)N2CCOCC2)CC1 | i | -6% | 13% | ? | -2 | -5
COc1cc(OC)c(-c2nn3c(-c4ccco4)nnc3s2)cc1OC | 11µM* | ? | ? | -18% | -4 | 9
Cc1nc2cc3c(cc2c(C)c1C(=O)OC(C)C)OCO3 | -3% | -17% | 0% | 2% | 40* | 29*
COC(=O)N1C2CC(=O)O[C@H]3c4cc5c(cc4[C@]1(C)[C@@]3(Br)c1ccccc12)OCO5 | / | / | / | 8%[14.2 µM] | / | /
CCOC(=O)c1c(C)nc2ccccc2c1C | / | -20% | 7% | 7%[46.1 µM] | 25* | 15
COc1ccc(-c2c(C)nc3c(-c4ccccn4)cnn3c2N)cc1 | -3% | -23% | ? | ? | 59* | 96*
Cc1ccc2nc(-c3cccc(NC(=O)c4ccc5c(c4)OCCO5)c3)oc2c1 | / | / | 17% | 16% | 20* | 34
Cc1ccc(C2=NS(=O)(=O)N(C)C(C(=O)Nc3ccc4c(c3)OCO4)=C2)cc1 | -16% | -11% | / | / | 18* | 18*
N#Cc1cccnc1N1CCN(C(=O)COCC(=O)O)CC1 | / | / | / | / | -1 | -7
CCOc1ccc(NC(=O)C2C(c3ccccc3)C2(Cl)Cl)cc1 (configuration not stated) | -10% | -29% | -26%[46.1 µM] | 21%[46.1 µM] | 21* | 42*
O=C(Nc1ccc(Cl)c(S(=O)(=O)N2CCOCC2)c1)c1ccc2c(c1)OCCO2 | -10% | -13% | ? | ? | 24* | 47*
C[C@@H](CO)[C@H](/C=C/c1ccccc1)CCO[Si](c1ccccc1)(c1ccccc1)C(C)(C)C | / | / | / | / | 13 | -3
COc1ccc(-n2c(SCc3ccccc3F)nc3c([nH]c4ccccc43)c2=O)cc1 | -5% | -10% | 6%[46.1 µM] | / | / | /
CC(C)(C)OC(=O)N/N=C/c1c[nH]c2ccccc12 | -11% | -15% | 1% | 24% | 56* | 73*
COc1ccc(C)cc1-n1nnc(S(=O)(=O)c2ccc(C)cc2)c1C | -3% | 1% | -22%[46.1 µM] | -3%[46.1 µM] | / | /
CC(=O)c1cccc(CN2CCCC(N3CCN(c4ccccc4F)CC3)C2)c1 (configuration not stated) | / | / | / | / | 2 | /
Cc1cccc(NC(=O)CN2CCSc3ccccc32)c1 | / | / | / | / | 34* | 49*
SMILES | VACV mCherry inh | Vaccinia Venus | LASV entry inh | Marburg entry inh | Cycloheximide cs | Shiga inhibitor
COc1ccc(CNC(=O)CSc2ncc3c(n2)-c2ccc(Cl)cc2N(Cc2ccc(F)cc2)S3(=O)=O)cc1OC | -28% | -13% | 21%[46.1 µM] | / | / | /
CC1C=C[C@@H]2[C@H](C1)C(=O)N(Cc1ccccc1)[C@H]2c1ccccc1Br (some centres not stated) | / | / | / | / | 13 | i
CCCCc1nc2cc(C(=O)N3CCNC(=O)C3CC(=O)OC)ccc2o1 (configuration not stated) | -12% | -9% | 3% | 13% | 15* | 8
COc1ccc(NC(=O)c2c(C)oc3ccc(O)c(CN4CCC(C)CC4)c23)cc1 | -18% | -9% | ? | 11µM* | / | /
CC1(C)Cc2c(sc3nc(N/N=C/c4ccccc4)[nH]c(=O)c23)CO1 | / | / | -1% | ? | 4 | 23
Cc1cc(C)cc(-n2ccn(CC(=O)NCCc3ccccc3)c(=O)c2=O)c1 | -7% | -7% | 14%[46.1 µM] | 18%[46.1 µM] | 11 | -6
CC(C)NOC(=O)c1ccc(Cl)cc1 | / | / | -11% | -28% | 46* | 21
COc1ccccc1CN1CCOc2ccc(C(C)(O)COc3ccccc3)cc2C1 (configuration not stated) | -15% | -10% | / | / | / | /
COc1ccc(CCC(=O)NCCc2cn3c(C)csc3n2)cc1 | -3% | -21% | / | / | -5 | -9
CC(C)C(NS(C)(=O)=O)c1nnc2n1CCN(Cc1ccc(C#CC(C)(C)O)cc1)CC2 (configuration not stated) | -13% | -3% | / | / | / | /
O=C(CCC(=O)N1CCOc2ccccc21)NC1CCCCCC1 | -9% | -1% | / | / | 6.6* | 13
CC(C)C(=O)NCC1CCC2(CCN(Cc3ccc(-c4ccccc4Cl)o3)CC2)O1 (configuration not stated) | -24% | -23% | / | / | / | /
O=C(N/N=C/C=N/NC(=O)c1ccco1)c1ccco1 | 0% | -2% | 21%[46.1 µM] | 2%[46.1 µM] | 12 | -10
O=C1NC(=O)C2(Cc3ccccc3N3CCCC32)C(=O)N1Cc1ccccc1 (configuration not stated) | / | / | -2% | 0% | -3 | -7
NC(=O)c1c(NC(=O)CN2CCCC2)sc2c1CCCC2 | -27% | -13% | 0% | 0% | 26* | 21*
CCOC(=O)c1noc2ncnc(Nc3ccc(C)c(F)c3)c12 | -6% | 2% | 11%[46.1 µM] | / | / | /
O=C(NNc1ccccc1[N+](=O)[O-])Nc1cccc(Cl)c1 | / | / | / | / | 47* | 81*
CCOc1ccc(Nc2c3ccccc3nc3ccccc23)cc1 | 5.6µM* | ? | / | / | 17 | 36*
Cc1[nH]c2ccc(C(=O)NCc3ccccn3)cc2c1C | / | / | / | / | 29* | 55*
CC1Cc2cc(S(=O)(=O)NCc3ccc(F)cc3)ccc2N1C(=O)C1CCC1 (configuration not stated) | -20% | -25% | -5%[46.1 µM] | / | / | /
O=C(CCS(=O)(=O)c1ccccc1)Nc1nccs1 | 38% | -9% | / | 5% | 4 | -6
CC(C)(C)NC(=O)CSc1nc2ccc(NC(=O)CSc3nnnn3Cc3ccccc3)cc2s1 | ? | ? | ? | 8.9µM* | -3 | -3
CCOc1ccc(-c2nc(CN3CCCC(C(=O)N4CCOCC4)C3)c(C)o2)cc1 (configuration not stated) | 0% | -13% | -12%[46.1 µM] | -7%[46.1 µM] | 18* | 31*
Cc1cccc(CC(C)NC(=O)c2cc(COc3ccc(C)c(C)c3)on2)n1 (configuration not stated) | -26% | -27% | -19% | 2% | 77* | 98*
